SUMO Mot1 rescue: inhibitors of SUMOylation pathway: yeast Mot1-301 growth rescue; S. cerevisiae Mot1-301 growth rescue, ATP luminescence, 38.5C; percent above DMSO median, 100 means doubled; growth rescue, % at 18.8 µM; 320,000 compounds, 1% hits; AID 2716;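 active means every valid replicate shows activation above 250% relative to neutral control wells; inactive means the rest, any valid replicate at or below 250%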;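 further: OY570 slx delta 5 strain wells were the positive control but not used for scaling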
NALP1 yeast inh: inhibitors of NALP1 inflammasome in yeast; inhibition, % at 10 µM; S. cerevisiae NALP1/ASC/caspase-1 growth, X-gal OD620, 72 h; 280,000 compounds, 0.61% hits; in the data active means inhibition mostly above about 24%, no sharp cut-off; inactive means mostly below about 32%
NALP3 yeast inh: NALP3 inhibition in yeast; Yeast reconstituted NLRP3/ASC/caspase-1, beta-gal luminescence, 24 h; inhibition, % at 10 µM; 330,000 compounds, 0.39% hits; AID 2825;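 active means inhibition of 50% or more; inactive means inhibition below 50%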;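 further: plate controls were induced DMSO wells for no effect and uninduced yeast grown without galactose for full effect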
PolyA inh: blocks polyadenylation in yeast reporter cells. S. cerevisiae SKY197-pL101 polyadenylation reporter, beta-gal luminescence; efflux-impaired pdr1/pdr3 knockout yeast; score 100 = 6 SD above DMSO. activity score, % at 12 µM. 300,000 compounds, 0.02% hits. AID 1875;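 active means lowest replicate activity score at least 50, where 100 means six control SD above control mean; inconclusive means lowest score under 50 but half or more replicates reach 50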;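 further: yeast exposed to compound for 9 h at 30 °C; higher score means more reporter readthrough which indicates perturbed polyadenylation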
Mot1 SUMO dose: SUMO pathway inhibitors in yeast Mot1-301 growth; shares compounds with SUMO Mot1 rescue; S. cerevisiae Mot1-301 galactose growth, ATP luminescence, 24 h; -100 = growth of slx-deleted rescue strain; growth activity, percent, % at 42 µM; 2,300 tested, under 10 active; AID 493004;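 active means Signal drops as the depositor expects, and the fitted half-maximal dose is no more than ten times the top valid tested dose; inconclusive means Poor fit, or a flat curve whose signal drops by 30% to 70%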;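 further: more negative values mean stronger growth rescue toward the control strain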
* = called active by the depositor; i = inactive; ? = inconclusive; · = not tested or not shown; + = active, no number. Hits are enriched below; roughly 1.8% of the tested compounds scored in any of these assays.

SMILES	SUMO Mot1 rescue	NALP1 yeast inh	NALP3 yeast inh	PolyA inh	Mot1 SUMO dose
CC(=O)c1ccc(Nc2cc(C)nc3ccccc23)cc1	574*	-1	5	9	0
CS(=O)(=O)c1ccc(Cl)c(C(=O)O)c1	608*	-10	-5	1	0
O=c1[nH]cnc(O)c1C(c1ccc(Br)cc1)c1c(O)nc[nH]c1=O	-6	10	5	11	·
CCOC(=O)c1c(CN2CCCCC2)n(C)c2cc(Br)c(O)c(CN(C)C)c12	472*	25	8	16	0
Cc1ccc(C(=O)c2cc([N+](=O)[O-])ccc2N2CCCCC2)cc1C	500*	28	16	-3	0
NC(=O)CSC1=N/C(=C\c2ccco2)C(=O)N1c1ccc(OC(F)F)cc1	0	-5	16	8	·
COc1cc2c(cc1NC(=O)COC(=O)[C@@H](NC(=O)c1ccccc1F)C(C)C)oc1ccccc12	3	22	16	-6	·
COc1ccccc1CNC(=O)COC(=O)c1cc(S(=O)(=O)N2CCOCC2)ccc1Cl	-7	·	10	12	·
CCc1nnc(NS(=O)(=O)c2ccc(NC(=O)c3cc(Cl)ccc3[N+](=O)[O-])cc2)s1	7	-1	12	9	·
O=C(NCc1cccc(F)c1F)C1CCC(=O)N(C2CC2)C1 (stereo unspecified)	421*	5	16	11	0
COC(=O)c1nnn(CC(=O)Nc2cccc(Cl)c2)c1C(=O)OC	112	7	-3	-4	·
CC(C)C(NC(=O)C1CCCCC1)C(=O)NCc1ccccn1 (stereo unspecified)	16	-3	1	7	·
COc1ccc(NC(=O)C2CCN(c3cc(C)nc(-c4ccccc4)n3)CC2)cc1	+	44	19	-4	0
Cc1nn(C)c(Cl)c1CN1CCN(CC(C)C)C(CCO)C1 (stereo unspecified)	1	-12	1	1	·
CCn1nc(C(=O)OCC(=O)NCCN2C(=O)CSC2=O)c2ccccc2c1=O	-23	-6	-1	-7	·
Cc1ccccc1Nc1cc(=O)oc2ccccc12	370*	5	9	20	1
Cc1cccnc1NC(=S)Nc1ccc(F)cc1F	9	7	34	-4	·
CN1CCC=C(C(=O)N2c3ccccc3Sc3ccc(Cl)cc32)C1	-23	·	12	7	·
NC(=O)C1CCN(C2CC(=O)N(c3cccc(F)c3)C2=O)CC1 (stereo unspecified)	-6	7	15	14	·
O=C(N/N=C/c1ccc(Cl)cc1)C(=O)N1CCCCCC1	5	25*	11	·	·
O=C(NCc1ccco1)C1CC(=O)N(c2ccc(Cl)cc2)C1 (stereo unspecified)	648*	21	10	-9	-1
O=C(COC(=O)c1ccccc1O)NC(c1ccccc1)c1ccccc1	-12	·	1	·	·
CC(C)CN(CC(C)C)S(=O)(=O)N1CCC(C(=O)N2CCc3ccccc3C2)CC1	-2	8	16	-11	·
O=C(COC(=O)C1COc2ccccc2O1)NC1CCS(=O)(=O)C1 (stereo unspecified)	473*	17	8	19	0
Cc1cc(N2CCCCC2)nc(N)n1	-1	27	-3	5	·
SMILES	SUMO Mot1 rescue	NALP1 yeast inh	NALP3 yeast inh	PolyA inh	Mot1 SUMO dose
Cc1cc(-c2ccccc2)n(-c2ccc(C(=O)NC(C)C)cc2)n1	645*	3	10	5	0
O=C(O)c1ccccc1P(=O)(c1ccccc1)c1ccccc1	233	0	5	-6	·
C=CCN1c2ccccc2[C@]23C[C@@H](C(=O)OC)N=C2NC(C(=O)OC)=C(C(=O)OC)[C@H]13	834*	·	11	-7	-1
CN1CCc2c(n(CC(O)CN(CCO)CCO)c3ccccc23)C1=O (stereo unspecified)	79	5	13	30	·
CCOC(=O)NNC(=O)CCn1c2c(c3ccccc31)CCCC2	960*	15	-1	-8	0
O=C(Nc1nc2ccccc2s1)c1cccc(S(=O)(=O)N2CCc3ccccc32)c1	+	·	0	8	0
CC1(C)CC2CC(C)(CN2C(=O)c2ccc([N+](=O)[O-])cc2[N+](=O)[O-])C1 (stereo unspecified)	-7	10	21	-3	·
Cc1cc(C)n2nc(SCC(=O)NC3CCCC(C)C3C)nc2n1 (stereo unspecified)	517*	14	0	7	0
CC(OC(=O)c1cnccn1)C(=O)c1ccccc1 (stereo unspecified)	433*	·	14	1	0
O=C(NCc1ccco1)C(C(=O)c1ccccc1)n1ccccc1=O (stereo unspecified)	-21	-4	8	4	·
Cc1c(C(=O)CN2CCSCC2)c2ccccc2n1C	9	-1	-4	-9	·
Nc1cc[n+](CC(=O)Nc2ccccc2)cc1	799*	5	5	3	1
O=C(COC(=O)Cc1c[nH]c2ccccc12)Nc1ccccc1C(F)(F)F	-1	·	12	·	·
COC(=O)C1CSc2[nH]c(=O)sc2C1c1ccc(OC)c(OC)c1 (stereo unspecified)	-8	-13	11	2	·
Cn1c(=NC(=O)COc2ccccc2)sc2cc(F)cc(F)c21	448*	11	12	1	0
CC(=O)c1cccc(CN2CCCC(N3CCN(c4ccccc4F)CC3)C2)c1 (stereo unspecified)	796*	16	8	19	0
Cn1ccnc1SCC(=O)Nc1cccc(C#N)c1	-16	·	9	·	·
O=C(COC(=O)c1c[nH]c(=O)[nH]c1=O)Nc1ccccc1Br	808*	-12	5	-7	·
COc1ccc(-c2nc3c4ccccc4ccn3c2CN2CCOCC2)cc1OC	-14	·	8	-12	·
CC(=O)Nc1cccc(Oc2nc(-c3ccccn3)nc3ccccc23)c1	532*	-1	5	4	·
O=C(N/N=C/c1ccccc1C(=O)O)c1ccc(COc2cccc3cccnc23)cc1	-11	3	3	-10	·
CCc1ccc(-c2cc(C)no2)cc1S(=O)(=O)Nc1ccc(Cl)cn1	15	30	0	-6	·
CCN1CCCC1CN(Cc1cc2ccc(C)cc2[nH]c1=O)C(=S)Nc1ccccc1C(=O)OC (stereo unspecified)	+	37*	26	-8	0
COc1ccc(N2CCN(C(=O)Cn3cncn3)CC2)cc1	·	-30	0	3	·
CNC(=O)c1ccccc1NC(=O)c1c(O)c2c([nH]c1=O)CCCC2	522*	11	11	5	0
CCn1c(=O)c(C(=O)NNC(=O)c2ccccc2Br)c(O)c2ccccc21	-2	-7	22	43	·
Cc1sc2nc(SCC(=O)NCCOCCO)nc(N)c2c1C	325	7	0	-16	·
O=C(Nc1ccc2oc(-c3ccccc3F)nc2c1)c1ncn[nH]1	+	-8	3	7	1
COc1cc(/C=C/CN2CCC(CO)(CC3CCCCO3)CC2)ccc1O (stereo unspecified)	-5	8	12	20	·

Screening data deposited in PubChem by several laboratories.
